# Most compounds without a hit are left out; they make up all but 6.9% or so of the library.
# SW480 rerep – A quantitative high throughput screen for small molecules that induce DNA re-replication in SW480 colon adenocarcinoma cells; SW480 DNA re-replication, Hoechst DNA content imaging, 48 h; Potency, µM (top dose mostly 46.1 µM), for inactives: top-dose re-replication activation, hits mostly activators; 1.8% of 340,000 active; AID 624297, 2012; note: potency is the fitted concentration of half-maximal effect; % of control where 0% means no effect; nearly all actives have a fitted effect of over 55% in size
#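 Treated cells incubate 48 hr (37 C, 5% CO2), are stained 40 min with Hoechst, and nuclear fluorescence is enumerated; a rise in nuclei with high DNA signal marks re-replication.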
# Vif-APOBEC3F blk – qHTS for Inhibitors of Vif-A3F Interactions: qHTS; HeLa A3F-eYFP + Vif (tagged APOBEC3F with the HIV-1 protein that degrades it), YFP fluorescence increase; Potency, µM (series often up to 46.1 µM), for the others: at the highest dose activity, negative = active; 0.2% of 390,000 active; note: potency is the fitted concentration of half-maximal effect; % of control where 0% means no effect; nearly all actives have a fitted effect of over 65% in size
#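 HeLa cells stably expressing Vif plus C-terminally eYFP-tagged A3F were seeded, incubated overnight at 37 deg C, dosed with compound, incubated overnight again at 37 deg C. Yellow fluorescence (Ex 488/Em 500-530) reported blocked Vif-mediated A3F-eYFP degradation.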
# MCF10A rerep – A quantitative high throughput screen for small molecules that induce DNA re-replication in MCF 10a normal breast cells. 2.9% of 350,000 active. Potency, µM (series often up to 46.1 µM), inactives show top-dose activity, positive = re-replication, most hits filed as activators. MCF 10A DNA re-replication, Hoechst nuclear intensity, 48 h; note: potency is the fitted concentration of half-maximal effect; % of control where 0% means no effect; nearly all actives have a fitted effect of over 50% in size
# Vif-APOBEC3G blk – qHTS for Inhibitors of Vif-A3G Interactions: qHTS; 0.076% of 410,000 active; HeLa A3G-eYFP + Vif (tagged APOBEC3G with the HIV-1 protein that degrades it), YFP fluorescence, overnight; Potency, µM (series often up to 46.1 µM), for inactives: at the highest dose activity, negative = active, usual class: inhibitors; note: potency is the fitted concentration of half-maximal effect; % is set by controls: 0 for no effect and ±100 for the full control effect; nearly all actives have a fitted effect of over 60% in size
# Target sequence (Q9HC16 whole entry, looked up): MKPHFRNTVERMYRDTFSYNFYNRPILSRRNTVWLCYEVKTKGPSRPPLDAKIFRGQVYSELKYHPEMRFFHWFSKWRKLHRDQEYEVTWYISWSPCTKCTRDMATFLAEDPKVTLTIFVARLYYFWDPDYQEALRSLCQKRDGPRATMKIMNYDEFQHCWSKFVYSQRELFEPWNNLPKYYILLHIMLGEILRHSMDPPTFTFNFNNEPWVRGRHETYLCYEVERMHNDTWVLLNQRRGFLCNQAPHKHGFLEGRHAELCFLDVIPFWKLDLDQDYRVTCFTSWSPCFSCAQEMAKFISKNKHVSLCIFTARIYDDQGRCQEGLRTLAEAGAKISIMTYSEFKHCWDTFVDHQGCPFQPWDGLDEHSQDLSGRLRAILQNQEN
#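 Read-out is eYFP fluorescence (Ex 488/Em 500-530) from Vif-expressing HeLa A3G-eYFP cells; more signal means A3G escaped Vif-mediated degradation. Cells plated overnight, compound pinned in, incubated overnight at 37 deg C.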
# IL1B secr inh – qHTS for Inhibitors of Inflammasome Signaling: IL-1-beta AlphaLISA Primary Screen. 4.7% of 360,000 active. THP-1 LPS/ATP IL-1B secretion, AlphaLISA, 16 h; stronger effect = lower value. AID 743279, 2014. activity change, % at 57.5 µM; in the data active = activity change below about -50%; inconclusive = mostly about -30% to -49%; note: % is set by controls: 0 for no effect and ±100 for the full control effect
#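 THP-1 cells pretreated 1 hr with compounds (up to 57.5 uM final), then stimulated with LPS (250 ng/mL final) plus ATP (1.25 mM final); secreted IL-1B measured by AlphaLISA after 16 hr, decreased signal indicating inhibition.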
# Giardia kill – Small Molecules that selectively kill Giardia lamblia: qHTS | Giardia lamblia trophozoite viability | activity change, % at 7.66 µM, hits read low | 0.15% of 340,000 active | AID 540267, 2011; in the data active = activity change below about -80%; inconclusive = between about -30% and that limit;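 note: parasites exposed to compound for two days anaerobically before the ATP read; % is set by controls: 0 for no effect and ±100 for the full control effect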
#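 Giardia lamblia trophozoites (100 cells/well) were incubated with compounds for 48 h at 37 deg C under anaerobic conditions. Viability was read as ATP content by one-step luminescence after 15-30 min at room temperature.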
# * marks the source's active call; other numbers are inactive results; u = inconclusive; x = no result shown. Unless noted, calls come from the whole dose curve; as a rule, active = well fitted curve in the direction sought with a large enough effect; inconclusive = small, poorly fitted or top-dose-only effect, or another doubt; inactive = no such curve, though single readings can be large; an effect the other way counts as inactive or inconclusive.
SMILES,SW480 rerep,Vif-APOBEC3F blk,MCF10A rerep,Vif-APOBEC3G blk,IL1B secr inh,Giardia kill
O=C(c1cnn2c(C(F)(F)F)cc(-c3ccccc3)nc12)N1CCCCC1c1cccnc1 (centres undefined),-1.5%,2.4%,0.0%,-0.5%,-29.0,22.9
COc1ccc(CN2CCN(c3ccccc3OC)CC2)cc1OC,-17.1%,-2.1%,2.06µM*,0.1%,-19.4,7.2
CC1CCc2c(sc(NC(=O)CSc3ncn[nH]3)c2C#N)C1 (centres undefined),5.1%,-9.9%,18.4µM*,-18.9%,-5.9,19.6
COc1ccc(-c2csc(Nc3ccc(S(N)(=O)=O)cc3)n2)cc1,u,-32.1%,10.3µM*,u,u,4.5
COC(=O)CCCCCN1C(=O)/C(=C\c2ccncc2)SC1=S,1.0%,-6.2%,25.9µM*,-21.9%,u,8.6
CCC(C(=O)NCc1ccccc1Cl)n1nc(C)c2sc3ccccc3c2c1=O (centres undefined),x,-4.3%,x,-2.9%,x,x
O=S(=O)(c1ccccc1)N1N=C(c2ccc(Cl)cc2)CC1c1ccco1 (centres undefined),-1.4%,u,13.5%,-5.0%,-9.6,10.9
O=C(Nc1ccc(Cl)c([N+](=O)[O-])c1)C(Sc1ccccc1)c1ccccc1 (centres undefined),12.7%,-19.9%,u,-4.5%,-83.3*,10.4
COc1ccc(NC(=S)N(CCC(C)C)C2CCN(C(C)C)CC2)cc1Cl,20.6µM*,0.5%,u,1.1%,u,-25.0
COc1ccccc1NC(=O)Nc1nc(CC(=O)Nc2ccc(F)cc2)cs1,-2.1%,-11.8%,12.2%,-6.8%,-16.2,6.8
CCN(CC)c1ccc2cc(C#N)c(=O)oc2c1,1.1%,u,8.6%,0.5%,11.0,-6.3
COc1ccc(C2CC23N=C(c2ccccc2)OC3=O)cc1 (centres undefined),5.4%,-8.9%,16.4µM*,0.6%,u,-4.6
CCOc1ccccc1NC(c1nnc(-c2ccccc2)o1)c1ccc(F)cc1Cl (centres undefined),x,4.1%,x,-1.5%,x,x
COc1nc(-c2ccccc2)ncc1S(=O)(=O)c1ccccc1,-3.0%,7.8%,-12.6%,1.4%,7.5,1.0
O=C(N/N=C\c1ccccn1)c1ccccc1O,-18.7%,1.4%,u,1.3%,-122.8*,-12.0
COc1cc(CNCCSc2nnnn2C)cc(Br)c1OCc1ccccc1,u,-17.4%,u,2.6%,-28.0,-0.3
Cc1cccn2c(=O)c3cc(C(=O)NCC4CCCO4)c(=N)n(CC4CCCO4)c3nc12 (centres undefined),3.66µM*,3.1%,4.61µM*,0.9%,-5.3,-14.2
CCCCCCCCCC[Si](C)(C)CCC(=O)N[C@@H](Cc1ccc(C)cc1)c1ccccc1,x,x,x,2.8%,x,x
CC(C(=O)N(C)C1CCS(=O)(=O)C1)N1C(=O)/C(=C/c2ccc(F)cc2)SC1=S (centres undefined),u,-1.4%,20.9%,2.8%,0.0,29.3
Cc1ccc(N/C(N)=N/c2nc3c(c(=O)[nH]2)CCCC3)c(C)c1,0.7%,-18.7%,-7.1%,u,-20.0,-10.1
Cc1ccc2nc(COc3cccc(NC(=O)COc4ccc(F)cc4)c3)cc(=O)n2c1,x,-0.8%,x,3.3%,x,x
O=C1CC(c2ccccc2)Cc2[nH]c(=O)c(-c3nc(-c4cccc(Cl)c4)cs3)cc21 (centres undefined),x,-1.3%,x,u,x,x
COc1ccc(-c2cc(-c3c(O)c(OC)c4occc4c3OC)[nH]n2)cc1OC,-1.4%,0.0%,21.7%,4.1%,-63.2*,14.4
Nc1c(-c2ccccc2)cnn1-c1cccc(C(F)(F)F)c1,-2.7%,-2.5%,2.5%,0.8%,-8.2,4.4
COC(=O)CCc1c(C)c(C(=O)c2cc(OC)c(OC)c(OC)c2)c2ccccn12,10.3µM*,6.2%,u,u,57.8,13.3
SMILES,SW480 rerep,Vif-APOBEC3F blk,MCF10A rerep,Vif-APOBEC3G blk,IL1B secr inh,Giardia kill
Cc1ccc(OC(F)F)c(NC(=O)Nc2cccc(C(F)(F)F)c2)c1,11.2µM*,-4.0%,u,-10.5%,-98.6*,18.3
CCCCCC(=O)N1C[C@@H](n2cc(-c3ccc(F)cc3)nn2)[C@H](O)C[C@@H]1c1ccc(Cl)cc1,x,-1.6%,x,-9.2%,-55.9*,x
Cc1ccc(OCC(=O)Nc2ccc3c(c2)OCO3)cc1C,u,1.1%,8.5%,12.3%,-8.4,-17.0
CC1=CC2=C(C=O)C(=O)C(C)(O)C(O)C2=CO1 (centres undefined),x,-6.1%,x,-10.5%,-61.7*,x
Cc1cccc(-c2nc(Nc3ccc(N4CCOCC4)cc3)c3ccccc3n2)c1,-1.1%,-5.0%,20.6µM*,-22.1%,0.0,17.4
COc1ccc(/C=C2\CCCCC2=O)cc1,-9.2%,-16.2%,-0.7%,-9.2%,-4.2,-4.7
Cc1ccc(-c2c(C#N)c(N)nc3c2CCCCC3)o1,-8.3%,-11.2%,u,0.9%,15.6,-14.0
COc1ccc(CC(=O)O/N=C(\N)c2ccc(C)cc2)cc1,1.3%,-10.8%,-0.3%,-2.4%,35.3,37.9
CCOC(=O)[C@]12CCCC=C1N(Cc1ccc(Cl)cc1Cl)C(=O)[C@H](CC(=O)NCc1cccc(C(F)(F)F)c1)C2,x,x,x,x,-55.2*,x
Cc1nc2ccc(S(=O)(=O)NC(C(=O)N3CCN(c4cccc(Cl)c4)CC3)C(C)C)cc2s1 (centres undefined),x,5.8%,x,-0.5%,x,x
CCN(CC)S(=O)(=O)c1ccc2c(c1)nc(CN(C)C(=O)Nc1ccc(C)c(F)c1)n2C,x,7.7%,x,0.3%,x,x
O=C(CCN1C(=O)S/C(=C\C=C\c2ccccc2)C1=O)Nc1ccc(O)cc1,-11.2%,3.9%,9.0%,0.7%,-11.6,16.0
Cc1nc2c3cc(F)ccc3n(CCN3CCCCC3)c2s1,u,7.9%,23.1µM*,-19.4%,u,u
CCn1cnc2cc(NCc3ccc(C)cc3)ccc21,-2.1%,-0.4%,-24.3%,-0.7%,-56.6*,21.3
CN1CCN(CCCN(Cc2cccs2)C(=S)Nc2ccc(Cl)cc2)CC1,-21.7%,3.4%,u,4.2%,-65.0*,-23.3
Oc1cccc2ccc(/C=C/c3c(F)cccc3Cl)nc12,18.4µM*,-26.0%,27.4%,-2.8%,16.6,-2.2
CN(C)C(=O)COc1ccccc1C(=O)OCC(=O)Nc1ccc(Oc2ccc(Br)cc2)cc1,x,x,x,-1.8%,x,x
Cc1ccsc1/C=C/C1=Cc2c(sc(NC(=O)CSc3n[nH]c(N)n3)c2C#N)C(C)(C)C1,14.6µM*,0.4%,u,0.0%,-63.1*,-9.7

# Screens as filed in PubChem.
